16 compounds from PubChem BioAssay (NCI) can be followed below.

Structures are written as SMILES. This is part of a sample that, as a whole, favours compounds with a hit. Of some 83,000 tested, about 20% had one in any assay.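 Interpretation: 100, growth as untreated; towards 0, rising growth inhibition; 0, no net growth; 0 to -100, cell death. Compounds scoring below 10 were considered active.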 A number with no mark means an inactive call. The source made the active and inactive calls.

Common to all, as to assay: NCI-60 one-dose screen, 48 h (100 = growth as untreated, 0 = no growth, -100 = all killed)
Details in all cases: 10 µM unless noted

Test [1] concerns SK-MEL-2 melanoma.
For test [2], the system named is EKVX NSCLC.
The test system of test [3] is SN12C renal.
Test [4] deals with UO-31 renal.
Test [5] deals with TK-10 renal.
Test [6] deals with ACHN renal.
The test system of test [7] is CAKI-1 renal.
In test [8] the test system is CCRF-CEM leukemia.
The subject of test [9] is MOLT-4 leukemia.
Test [10] relates to SR leukemia.
In test [11] the test system is OVCAR-8 ovarian.
The test system of test [12] is OVCAR-5 ovarian.
For test [13], the system named is OVCAR-4 ovarian.
For test [14], the system named is IGROV1 ovarian.
For test [15], the system named is OVCAR-3 ovarian.
Test [16] concerns HS 578T breast.
In test [17] the test system is NCI/ADR-RES ovarian.
The subject of test [18] is A498 renal.
For test [19], the system named is RPMI-8226 leukemia.
Test [20] has as its system SK-OV-3 ovarian.

As for `Nc1nc(Nc2ccc(Cl)cc2)nn1S(=O)(=O)c1ccc(-c2ccc(F)cc2)cc1`, the growth in [1] was 107%; in test [2] it was 81.5%; in [3], 83.2%; in [4] it was 57.2%; in [5] it was 97.3%; in [6] it was 81.8%. The growth in test [7] is 59.8%; in test [8], 95.1%; in [9] it was 74.5%; in [10], 85.5%; in test [11], 83.8%; in test [12], 85.7%. Moreover, the growth is 89.4% in test [13]; 76.2% in test [14]; 92.1% in [15]; 79.6% in test [16]; 83.3% in test [17].
As to `COc1ccc(/C=C(\C#N)n2nnc3ccccc32)cc1`, the growth in [1] was 38.5%; in test [2], 24.1%; in test [3], 18.9%; in [4], 33.2%; in test [5], 44%; in [6], 23%. In addition, the growth in [7] is 25%; in test [8], 18.8%; in test [9], 18.7%; in test [10], 27%; in test [11], 19.6%; in test [12] it was -13.4% (active). Besides, the growth was 35.1% in [13]; 7.84% (active) in [14]; -66.4% (active) in test [15]; -0.28% (active) in [16]; 0.0544% (active) in test [17].
For the compound `Cc1nc(Nc2ccc(NC(=S)Nc3ccccc3)cc2)nc2nc(SCc3ccccc3)[nH]c(=O)c12`, the growth in test [1] is 110%; in test [2], 99.2%; in test [3], 93.6%; in test [4], 86%; in [5] it was 199%; in test [6] it was 107%. Besides, the growth was 102% in [18]; 92.3% in test [8]; 87.4% in test [9]; 61.8% in [10]; 67% in test [19]; 82.4% in [11]. Further, the growth is 102% in [12]; 106% in [13]; 109% in [20]; 65.7% in test [14]; 112% in [15]; 105% in [16]. Also, the growth in test [17] is 110%.
As for `COc1cc(/C=C/C(=O)c2ccc(Nc3nc(Nc4ccccc4)nc(Nc4ccc(Cl)cc4)n3)cc2)cc(OC)c1OC`, the growth in [1] is 82%; in test [2] it was 52.8%; in test [3], 69%; in test [4], 50.6%; in [5], 74.7%; in [6] it was 66.1%. The growth is 66.4% in test [7]; 18.5% in [8]; 25.5% in test [9]; -4.87% (active) in [19]; 41.1% in [11]; 55.1% in test [12]. The growth in test [13] is 61%; in test [20], 79.5%; in test [14], 54.8%; in [15], 48%; in test [17], 21.8%.
In the case of `Cc1ccc(O)c(C(=O)c2ccccc2Cl)c1`, the growth in [1] is 112%; in test [2], 87.7%; in [3], 103%; in test [4] it was 79.7%; in [5], 98.4%; in [6] it was 94.8%. Also, the growth in test [7] was 84.2%; in test [9] it was 94.8%; in [19] it was 112%; in [11], 97.6%; in [12] it was 85%; in [13] it was 91.9%. Also, the growth was 112% in test [20], 102% in [14], 118% in test [15] and 89% in [17].
On to `N#C/C=C(\c1ccc([N+](=O)[O-])cc1)n1nnc2cc(Cl)c(Cl)cc21`, for which the growth in test [1] is 65.8%; in [2], 38.6%; in test [3], -20.1% (active); in [4], -70.9% (active); in test [5] it was -16.2% (active); in test [6] it was -85% (active). Besides, the growth in test [7] was 40.9%; in [8], 9.49% (active); in test [9] it was 22.4%; in test [10], 13%; in test [11], 15.7%; in test [12], 10.1%. In addition, the growth was 0.234% (active) in [13]; -43% (active) in test [14]; -48% (active) in [15]; 27.8% in test [16]; -4.34% (active) in [17].
Turning to `Cl.Fc1c[c-]c(-c2ccccn2)c(F)c1.[Pt].c1ccc([PH+](c2ccccc2)c2ccccc2[PH+](c2ccccc2)c2ccccc2)cc1`, the growth in [1] was -82.1% (active); in test [2], -94.8% (active); in test [3], -81.3% (active); in [4], -98.8% (active); in [5], -87.2% (active); in test [6], -100% (active). For the same compound, the growth in test [7] is -90.5% (active); in test [8] it was -43.6% (active); in [9], -28.3% (active); in test [10], -6.47% (active); in [11] it was -44.5% (active); in test [12], -94.3% (active). For the same compound, the growth in test [13] was -97.3% (active); in test [14], -77.9% (active); in test [15], -96.4% (active); in test [16], -50.3% (active); in [17], -35.5% (active).
As for `Cc1[nH]c(-c2nc3ccccc3[nH]2)c(C)c1C(=O)N1CCc2sccc2C1`, the growth in test [1] was 107%; in test [2], 91.9%; in test [3], 89.2%; in test [4], 77.9%; in [5], 106%; in test [6], 99.5%. Moreover, the growth is 85.1% in test [7]; 88.7% in test [8]; 93.3% in test [9]; 97.7% in [10]; 91.2% in test [11]; 83.5% in test [12]. Further, the growth is 83.3% in [13]; 98.5% in [14]; 95% in test [15]; 87.7% in test [16]; 93.2% in test [17].
As to `O=C1Nc2ccccc2/C1=N/N=C/c1ccc(OC2OC(CO)C(O)C(O)C2O)cc1` (stereo not given), the growth was 107% in [1]; 100% in test [2]; 101% in test [3]; 78.6% in test [4]; 110% in [5]; 103% in test [6]. The growth was 95.1% in [7]; 107% in [8]; 112% in [9]; 116% in test [10]; 102% in test [11]; 98.2% in test [12]. The growth in test [13] is 115%; in test [14], 116%; in [15] it was 113%; in test [16], 98.9%; in test [17] it was 106%.
As to `O=C1CCC(N2C(=O)c3cccc(NCCCC4CCN(CCNC(=O)c5cc6c(o5)C(=O)c5ccccc5C6=O)CC4)c3C2=O)C(=O)N1` (stereo not given), the growth in test [1] is -46.4% (active); in test [2], -61.8% (active); in test [3], -95.4% (active); in [4] it was -72.9% (active); in [5] it was -70.6% (active); in [6], -92.4% (active). For the same compound, the growth was -26.4% (active) in test [7]; 21.8% in test [9]; 14.5% in test [10]; 6.28% (active) in test [11]; -98% (active) in test [12]; -99.3% (active) in [13]. The growth is -50.3% (active) in test [14], -90.9% (active) in [15], -25.8% (active) in test [16] and 20.4% in test [17].
Take `N=C(N)c1ccc(-c2ccc(-c3ccc(Cl)cc3Cl)o2)cc1`: the growth in test [1] was 105%; in test [2], 58.5%; in test [3], -78.3% (active); in test [4], -83.8% (active); in [5] it was 30.5%; in test [6], -89% (active). Besides, the growth was 17.3% in test [7]; 0.678% (active) in test [8]; -29.2% (active) in test [9]; 2.97% (active) in test [10]; -23.5% (active) in test [11]; 16% in test [12]. Also, the growth was -38.1% (active) in [13], -76.6% (active) in test [14], 29.7% in test [16] and -46.8% (active) in [17].
For `N#C/C(=C\c1ccc2c(c1)OCO2)n1nnc2ccccc21`, the growth in test [1] is 21.6%; in test [2], 23%; in [3], 14.1%; in test [4], 11.9%; in test [5] it was 28.3%; in [6], 22.9%. The growth in [7] was 17.7%; in test [8] it was 18.3%; in [9], 16.4%; in test [10], 28%; in test [11], 17.7%; in [12], -17.5% (active). Besides, the growth in test [13] was 34.2%; in [14] it was 4.33% (active); in [15] it was -69% (active); in test [16] it was -4.27% (active); in test [17], 6.26% (active).
Take `COc1ccc(-c2cc(-c3ccc(Nc4nc(Nc5ccccc5)nc(Nc5ccc(Cl)cc5)n4)cc3)nc(N)n2)cc1`: the growth in test [1] is 70.7%; in test [2] it was 58.8%; in test [3], 75%; in test [4], 69%; in [5], 98%; in [6] it was 74.6%. Further, the growth in test [7] is 75.8%; in test [8] it was 27.1%; in test [9], 28.6%; in [19] it was 50.5%; in [11], 79%; in test [12], 66.5%. In addition, the growth is 56.5% in test [13]; 119% in [20]; 39.2% in test [14]; 52.6% in [15]; 69.3% in test [17].
On to `O=C(NCCN1CCC(O)CC1)c1cc2c(o1)C(=O)c1ccccc1C2=O`, for which the growth in [1] is -66.1% (active); in test [2] it was -76.8% (active); in [3], -88.1% (active); in [4], -98.9% (active); in test [5], -91.8% (active); in [6], -89.2% (active). The growth in test [7] was -97.1% (active); in test [8], 2.16% (active); in [9], -4.13% (active); in [10], 13.4%; in test [11], -48.8% (active); in [12] it was -84.7% (active). For the same compound, the growth was -94.1% (active) in [13]; -83.8% (active) in [14]; -75.1% (active) in test [15]; -27.4% (active) in [16]; -26.3% (active) in test [17].
Take `COc1cc2cc(Oc3ccc(NC(=O)Nc4cc(C(F)(F)F)cc(C(F)(F)F)c4)cc3)c(C)nc2cc1OCCN1CCCCC1`: the growth in [1] is -35.6% (active); in test [2] it was -73.1% (active); in [3] it was -92.6% (active); in [4], -98.9% (active); in [5], -72.4% (active); in [6] it was -100% (active). Further, the growth in [7] is -76.7% (active); in test [8], -26.7% (active); in [9], -44.4% (active); in test [10], -29.5% (active); in test [11], -48.1% (active); in test [12], -65.9% (active). The growth is -90.6% (active) in test [13], -91.4% (active) in [15], -44.1% (active) in [16] and -66.9% (active) in test [17].
For the compound `O=C(NCCOCCOCCOCCNC(=O)c1cc2c(o1)C(=O)c1ccccc1C2=O)NC12CC3CC(CC(C3)C1)C2`, the growth in test [1] was -17.9% (active); in [2], -4.03% (active); in [3] it was -68.2% (active); in test [4] it was -59% (active); in test [5], -3.88% (active); in test [6], 0.47% (active). Besides, the growth was -5.41% (active) in test [7]; 18.8% in test [8]; 12.1% in test [9]; 14.8% in test [10]; 1.25% (active) in test [11]; -69.9% (active) in [12]. The growth in [13] is -72.8% (active); in test [14], 6.23% (active); in test [15] it was -32% (active); in [16], -30.3% (active); in test [17], 8.9% (active).
